Screens (PubChem BioAssay)
WRN inhibitor: qHTS for Inhibitors of WRN Helicase; Bifunctional 3'-5' exonuclease/ATP-dependent helicase WRN (Homo sapiens), Q14191; actives 0.46% (n = 360,000); Potency, µM (highest dose often 114 µM), for the others: at the highest dose activity change, negative = inhibition, usual class: inhibitors; WRN helicase unwinding, fluorescent forked duplex, kinetic; also: potency is read from the fitted curve at half-maximal effect; % is scaled to controls: 0 for no effect and ±100 for the full control effect; nearly all actives have a fitted effect of over 55% in size
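Kinetic fluorescence helicase assay: unwinding of a quenched forked DNA duplex (100 nM final) with 2 mM ATP final raises red fluorescence (525/598 nm). Compounds sat 15 min at room temperature with 20 nM WRN beforehand.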
Pol beta inh-1: qHTS Assay for Inhibitors of DNA Polymerase Beta | P06746 | AID 485314, 2010 | actives 1.3% (n = 340,000) | Potency, µM (series often up to 114 µM), for the others: at the top dose activity change, negative = inhibition, usual class: inhibitors | Pol beta primer extension/strand displacement, fluorescence kinetic; also: potency is read from the fitted curve at half-maximal effect; % is scaled to controls: 0 for no effect and ±100 for the full control effect
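Pol beta (10 nM) and compounds were preincubated 15 min at room temperature, then 50 nM substrate (final) started primer extension/strand displacement. Reads were taken at 0 and 10 min; concentration-response data were fitted to a four-parameter Hill equation.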
PI5P4Ka inh: qHTS for Inhibitors of phosphatidylinositol 5-phosphate 4-kinase (PI5P4K). PI5P4Kalpha enzyme, ADP-Glo luminescence, 60 min; stronger effect = lower value. AID 652105, 2013. actives 1.2% (n = 330,000). max response, %. Phosphatidylinositol 5-phosphate 4-kinase type-2 alpha (Homo sapiens), P48426; active = max response of -50% or lower; inconclusive = between -30% and -50%; inactive = -30% or higher; also: value at the top dose of about 77 µM; % is scaled to controls: 0 for no effect and ±100 for the full control effect
Target sequence (P48426 whole entry, looked up): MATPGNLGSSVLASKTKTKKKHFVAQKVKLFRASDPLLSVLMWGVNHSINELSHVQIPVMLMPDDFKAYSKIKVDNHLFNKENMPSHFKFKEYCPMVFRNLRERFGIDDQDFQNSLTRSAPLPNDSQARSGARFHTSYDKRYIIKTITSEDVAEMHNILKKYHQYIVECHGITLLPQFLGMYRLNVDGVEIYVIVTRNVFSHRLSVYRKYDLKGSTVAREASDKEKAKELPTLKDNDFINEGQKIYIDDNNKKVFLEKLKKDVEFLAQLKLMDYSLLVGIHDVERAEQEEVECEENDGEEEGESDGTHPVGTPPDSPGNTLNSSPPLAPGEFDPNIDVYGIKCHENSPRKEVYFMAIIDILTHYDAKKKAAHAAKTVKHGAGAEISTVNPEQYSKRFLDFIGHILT
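Human PI5P4Kalpha with substrate in 0.038 M HEPES pH 7.4, 0.28 mM EGTA, 0.1% CHAPS, 5% DMSO; reaction started with 5 microM ATP (final), 60 min at room temperature. ADP formed read by ADP-Glo luminescence.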
Pol iota inh: qHTS for Inhibitors of Polymerase Iota | DNA polymerase iota (Homo sapiens), Q9UNA4 | Pol iota fluorescent replication assay, 10 min | Potency, µM (titrated, usually from 115 µM), for the others: at the highest dose activity, negative = inhibition, hits mostly inhibitors | actives 1% (n = 390,000) | AID 588590, 2011; also: potency is read from the fitted curve at half-maximal effect
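Fluorescent replication assay read twice, at 0 min and 10 min after adding 50 nM (final) substrate. Enzyme (10 nM) and compounds were first incubated 15 min at room temperature; enzyme-free buffer wells were negative controls.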
Pol kappa inh-1: qHTS for Inhibitors of Polymerase Kappa; purified Pol kappa, fluorescent DNA synthesis assay, 10 min; actives 0.53% (n = 400,000); Potency, µM (titrated, usually from 107 µM), inactives show at the top dose activity, negative = inhibition, hits mostly inhibitors; DNA polymerase kappa (Homo sapiens), Q9UBT6; also: potency is read from the fitted curve at half-maximal effect; % is scaled to controls: 0 for no effect and ±100 for the full control effect
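Here, compound and 10 nM enzyme are combined for 15 min at room temperature; adding 50 nM substrate (final) starts DNA synthesis, tracked by fluorescence at 0 and 10 min against buffer-only wells.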
Pol eta inh-1: qHTS for Inhibitors of Polymerase Eta; DNA polymerase eta (Homo sapiens), Q9Y253; recombinant Pol eta, fluorescent DNA replication assay; Potency, µM (doses to about 114 µM), for the others: at the highest dose activity change, negative = inhibition, actives largely listed as inhibitors; actives 1.2% (n = 390,000); AID 588591, 2011; also: potency is read from the fitted curve at half-maximal effect; % is scaled to controls: 0 for no effect and ±100 for the full control effect
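Pol eta at 10 nM preincubated with compounds 15 min at room temperature; reaction started with fluorescent substrate (50 nM final) and read kinetically at 0 and 10 min.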
Pol beta inh-2: Inhibitors of DNA Polymerase Beta: Hit validation. shares compounds with Pol beta inh-1. Pol beta primer extension/strand displacement, fluorescence kinetic. Potency, µM, most hits filed as inhibitors. actives 87% (n = 250). AID 540280, 2011; calls by dose curve; also: potency is read from the fitted curve at half-maximal effect
Klenow counter: Inhibitors of DNA Polymerase Beta: Hit Validation in Klenow Fragment Assay; activity change, negative = inhibition, % at 57.1 µM; 250 tested, under 10 active; shares compounds with Pol beta inh-1; AID 540300, 2011; Klenow exo- polymerase counter-screen, fluorescent DNA substrate
HIV RT counter: Inhibitors of DNA Polymerase Beta: Hit Validation in HIV-RT Assay; shares compounds with Pol beta inh-1; HIV-1 RT polymerase activity, counter-screen; activity % (negative = inhibition, positive = activation), % at 57.1 µM; 250 tested, under 10 active; AID 540301, 2011
POLB valid: Inhibitors of DNA Polymerase Beta: Hit Validation in Radiolabeled Extension Assay | shares compounds with Pol beta inh-1 | radiolabeled primer extension gel assay, phosphorimager | inhibition, % at 10 µM | actives 91% (n = 110);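 active = inhibition at 10 µM of 30% or more; inconclusive = no clear call, values can overlap the other calls; inactive = inhibition at 10 µM under 30%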
TbPGK inh: qHTS for inhibitors of Phosphogylcerate Kinase: Hit Validation Screen; actives 79% (n = 500); TbPGK coupled GAPDH assay, Kinase-Glo luminescence; shares compounds with Pol kappa inh-1; Potency, µM (doses to about 57.5 µM), for inactives: at the top dose activity change, negative = inhibition, actives largely listed as inhibitors; also: potency is read from the fitted curve at half-maximal effect; % is scaled to controls: 0 for no effect and ±100 for the full control effect; nearly all actives have a fitted effect of over 65% in size
Pol iota confirm: qHTS for Inhibitors of Polymerase Iota: Confirmatory Assay for Cherry-picked Compounds | shares compounds with Pol kappa inh-1 | Pol iota primer extension, TAMRA/BHQ fluorescence | Potency, µM, most hits filed as inhibitors | actives 77% (n = 1,500) | AID 720496, 2013; also: potency is read from the fitted curve at half-maximal effect
Pol kappa inh-2: qHTS for Inhibitors of Polymerase Kappa: Confirmatory Assay for Cherry-picked Compounds. actives 76% (n = 920). Potency, µM, hits mostly inhibitors. shares compounds with Pol eta inh-1. purified Pol-kappa, fluorescent strand-displacement substrate; also: potency is read from the fitted curve at half-maximal effect
Pol eta inh-2: qHTS for Inhibitors of Polymerase Eta: Confirmatory Assay for Cherry-picked Compounds; shares compounds with Pol eta inh-1; Potency, µM, actives largely listed as inhibitors; AID 720502, 2013; actives 64% (n = 2,600); Pol eta primer extension, TAMRA/BHQ fluorescence, 10 min; also: potency is read from the fitted curve at half-maximal effect
Numbers without * were called inactive; ? = inconclusive; nt = no result shown; [ ] = another dose, or the depositor's remark. Compounds with a hit are over-represented: about 2.8% of the library has one in this group of screens. Unless noted, calls follow the shape of the dose curve; as a rule, active = well fitted curve in the direction sought with a large enough effect; inconclusive = small, poorly fitted or top-dose-only effect, or another doubt; inactive = no such curve, though single readings can be large; an effect the other way counts as inactive or inconclusive.

SMILES	WRN inhibitor	Pol beta inh-1	PI5P4Ka inh	Pol iota inh	Pol kappa inh-1	Pol eta inh-1	Pol beta inh-2	Klenow counter	HIV RT counter	POLB valid	Pol iota confirm	Pol eta inh-2	others
Cc1oc(-c2ccc(F)cc2)cc1-c1nn2c(-c3ccoc3C)nnc2s1	?	3.5µM*	-74*	7.9µM*	28µM*	7.9µM*	?	-6	3	nt	?	76*
CCOc1ccc(-n2c(SCC(=O)N3CCc4ccccc43)nnc2-c2c[nH]c3ccccc23)cc1	-24%[11.6 µM]	1µM*	6	?	0%	5.6µM*	1.4*	-10	26	nt	30*	76*
C[C@@](N)(Cc1ccc(O)cc1)C(=O)O	nt	nt	nt	nt	-8%[60.1 µM]	nt	nt	nt	nt	nt	nt	nt
Cc1nc2cc(-c3ccsc3-n3c(C)ccc3C)[nH]n2c(=O)c1Cl	?	10µM*	?	?	?	25µM*	28*	-4	-6	74*	nt	30*	Pol kappa inh-2=30*
COC(=O)c1c(NC(=O)COC(=O)c2ccc(NC(=O)CC#N)cc2)sc2c1CCCCC2	56µM*	8.9µM*	-62*	14µM*	50µM*	28µM*	6.3*	-21	16	nt	24*	30*	Pol kappa inh-2=17*
COc1ccc(NC(=O)Cn2ncc(Cl)c(Cl)c2=O)cc1S(=O)(=O)N1CCOCC1	?	10µM*	-78*	20µM*	45µM*	7.1µM*	32*	-6	?	98*	67*	76*
CCn1c(SCC(=O)c2ccc(O)c(O)c2)nnc1-c1ccccc1OC	20µM*	10µM*	-17	10µM*	20µM*	1.4µM*	8.9*	-10	?	nt	?	30*	TbPGK inh=7.3µM*;Pol kappa inh-2=17*
CN(C)c1ccc(-c2cc[nH]c(=O)c2N)cc1	nt	nt	nt	nt	nt	nt	nt	nt	nt	nt	?	nt
Cc1ccc(CNC(=O)c2ccc(N3CCCC3)c(NC(=O)Nc3ccc(C)cc3)c2)cc1	nt	8%	nt	21%	-5%[60.1 µM]	-19%	nt	nt	nt	nt	nt	nt
COc1ccc(Cn2c(=O)c3oc4ccccc4c3n(Cc3ccc(Cl)cc3)c2=O)cc1	nt	3%	nt	23%	0%	-18%	nt	nt	nt	nt	nt	nt
Cc1cc(/C=C2\C(=N)N3N=C(c4ccco4)SC3=NC2=O)c(C)n1Cc1ccccc1	?	10µM*	-62*	20µM*	50µM*	22µM*	14*	-11	-13	nt	nt	43*	Pol kappa inh-2=17*
CN(C)/C=C1\C(=O)ON=C1c1ccccc1	2%	15%	-2	35%	-15%	-2%	nt	nt	nt	nt	nt	nt
COc1ccccc1OCC(=O)N1CCN(S(=O)(=O)c2ccc(Cl)cc2)CC1	5%	nt	-6	5%	-5%	-8%	nt	nt	nt	nt	nt	nt
Cc1cc(C)n(-c2nc3ccccc3nc2N2CCN(c3cccc(C(F)(F)F)c3)CC2)n1	nt	1%	nt	11%	19%	-23%	nt	nt	nt	nt	nt	nt
CCCCc1cc(=O)oc2cc(C)c(CN3CCCC3)c(O)c12	50µM*	5µM*	nt	11µM*	?	20µM*	35*	1	12	nt	nt	30*
CC(=O)c1ccc(NC(=O)CSc2ccsc2[N+](=O)[O-])cc1	?	5.6µM*	-81*	?	?	11µM*	22*	-29	18	99*	42*	?	Pol kappa inh-2=38*
O=C(COc1ccc2c(c1)OCO2)Nc1nccs1	-2%	50%	?	15%	-8%	8%	nt	nt	nt	nt	nt	nt	TbPGK inh=?
COc1cc(Cl)c(C)cc1NC(=O)Cn1ncc2c([nH]c3ccccc32)c1=O	nt	-2%	nt	0%	-11%	-10%	nt	nt	nt	nt	nt	nt
CC(=O)c1cccc(NC(=O)CCc2nnc3ccc(NCc4ccco4)nn23)c1	-15%[11.6 µM]	?	-19	6%	0%	?	nt	nt	nt	nt	?	nt
O=C(CSc1nnc(SCc2ccccc2)s1)N/N=C/C=C\c1ccco1	?	7.1µM*	-82*	?	28µM*	20µM*	nt	nt	nt	nt	42*	43*
O=C(N/N=C/c1ccco1)c1cccc(N2Cc3ccccc3C2)c1	-20%[11.6 µM]	13µM*	-88*	10µM*	35µM*	7.9µM*	16*	-14	20	nt	42*	43*	Pol kappa inh-2=17*
